Bioassay records: PubChem BioAssay, National Center for Advancing Translational Sciences (NCATS)
Only some compounds are listed: those with a hit (about 3.6% of all), similar ones and a draw of the others.
D1 ag: agonists of human D1 dopamine receptor; activation, % at 2 µM; actives 1% (n = 360,000); AID 504660; HEK293 T-REx D1 cells, calcium flux, agonist mode
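Agonism was scored from calcium flux recorded over 180 s (1 read/s) after pintool compound addition, following a 10-cycle baseline. Cells were inducible force-coupled HEK293 TREx D1, plated overnight at 30 C and loaded with no-wash calcium dye.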
D1 potentiator: potentiators of human D1 dopamine receptor. HEK293 TREx D1 cells, calcium flux, dopamine EC20 potentiation. P21728. actives 0.036% (n = 360,000). potentiation, % at 10 µM; in the data active = potentiation above about 30%
D1 antag: blocks dopamine activation of the human D1 receptor; P21728; actives 3.2% (n = 360,000); activity change, negative = inhibition, % at 10 µM; HEK293 TREx D1 cells, calcium flux, dopamine EC80; stronger effect = lower value; in the data active = activity change below about -30%
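Kinetic fluorescence of a calcium dye serves as the read-out. D1-expressing Hek293 Trex cells, induced overnight at 30 C, are exposed to compound for 180 s before an EC80 dopamine addition, then read 180 s further.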
TRHR ag: activates the human TRH receptor; P34981; TRHR cells, calcium flux fluo-8, FDSS agonist mode; activation, % at 2 µM; actives 0.18% (n = 360,000); AID 493084
Target sequence (P34981 whole entry, looked up): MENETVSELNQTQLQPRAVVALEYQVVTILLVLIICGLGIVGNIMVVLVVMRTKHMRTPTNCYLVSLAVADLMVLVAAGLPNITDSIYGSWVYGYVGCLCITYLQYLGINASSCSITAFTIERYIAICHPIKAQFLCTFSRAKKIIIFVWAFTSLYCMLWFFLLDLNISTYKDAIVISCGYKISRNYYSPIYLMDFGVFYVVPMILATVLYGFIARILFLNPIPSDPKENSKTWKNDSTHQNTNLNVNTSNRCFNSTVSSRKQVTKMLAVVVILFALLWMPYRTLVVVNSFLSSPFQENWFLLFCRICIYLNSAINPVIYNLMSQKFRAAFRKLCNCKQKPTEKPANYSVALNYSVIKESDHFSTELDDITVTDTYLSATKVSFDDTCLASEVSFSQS
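TRHR-expressing cells loaded with fluo-8 calcium dye; 23 nL library compound pin-transferred, kinetic FDSS fluorescence (Ex 480/Em 530) recorded about 180 s for agonist-induced calcium release, before a 10 nM TRH EC20 addition for potentiator mode.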
LDHA inh: blocks human lactate dehydrogenase A; actives 0.15% (n = 480,000); activity change, % (values are at about 110 or 230 µM); purified LDHA, NADH/diaphorase-resazurin fluorescence; stronger effect = lower value; AID 1347041; P00338; in the data active = activity change below about -30%
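Resorufin fluorescence (ex540/em590), read at 0 and 20 min after diaphorase/resazurin addition, reports the NADH left after a 5 min room-temperature reaction of 2 nM human LDH5 with 0.06 mM NADH and 0.2 mM pyruvate.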
TRHR PAM: TRH receptor (human) allosteric enhancement. P34981. TRHR cells, fluo-8 calcium fluorescence, EC20 TRH enhancement. enhancement, % at 2 µM. actives 0.66% (n = 360,000). AID 493056; in the data active = enhancement above about 30%
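Enhancer read-out: after compound pinning and an initial kinetic agonist-mode read, an EC20 of TRH (10 nM final) was injected and fluo-8 calcium signal (Ex 480/Em 530) followed at 1 s/cycle for 100 cycles in TRHR-expressing cells.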
Each line names hits and unclear results; the compound was inactive in the other large screens. Cut-off read from the data, not from the text of the source, unless noted: active = activation above about 30%; inactive = the rest.

COc1cc(/C=C2\C(=O)NC(=O)N(c3ccccc3)C2=O)cc(OC)c1O	none
CCN(CC)c1ccc(N=Cc2c(O)n(CCc3ccc(OC)c(OC)c3)c(=O)[nH]c2=O)cc1	D1 ag 40
CCOC(=O)C1(CCc2ccccc2)CCN(Cc2cccc3c2OCO3)CC1	D1 antag -42
COc1ccc(CCNCc2ccc(Br)cc2)cc1	none (no result: D1 ag, D1 potentiator, D1 antag, TRHR ag, TRHR PAM)
O=C1C2CCN(CC2)C1Cc1ccccc1O (stereo unspecified)	none
O=c1oc2ccccc2c(O)c1C(c1ccc([N+](=O)[O-])cc1)c1c(O)c2ccccc2oc1=O	LDHA inh -67
O=c1[nH]c(O)c(/C=C2/C=CC(c3cc(Cl)ccc3Cl)=N2)c(=O)[nH]1	D1 ag 73
CCCn1cc(C(=O)NCC2CCCN2CC)c2ccccc21 (stereo unspecified)	none (no result: D1 ag, D1 potentiator, D1 antag, TRHR ag, TRHR PAM)
O=c1c2ccccc2nc(/C=C/c2ccccc2F)n1-c1ccccc1O	none
Oc1ccc(CC2CC3CCN2CC3)cc1O (stereo unspecified)	none
O=P(CCl)(Nc1ccccc1)C(Cl)(Cl)Cl (stereo unspecified)	D1 antag -41
COc1ccccc1CCNC1CCC(C(C)(C)C)CC1 (stereo unspecified)	D1 ag 89
C/C(=N\N1CCCCCC1)c1c(O)n(-c2ccc(C)cc2)c(=O)[nH]c1=O	D1 antag -40
COc1ccccc1OP(=O)(Nc1ccc(Br)cc1)Oc1ccccc1OC	D1 antag -47
COc1ccccc1CC1/C(=N/O)C2CCN1CC2 (stereo unspecified)	D1 antag -69
C[C@H]1CCC/C=C/C2C[C@H](O)CC2[C@H](O)/C=C/C(=O)O1 (stereo partly specified)	D1 antag -41
C/C(=C\c1ccc(N(C)C)cc1)[N+](=O)[O-]	none
CC12CN(CC#N)CC(C)(CN(CC#N)C1)C2=O	none (no result: D1 ag, D1 potentiator, D1 antag, TRHR ag, TRHR PAM)
Cc1[nH]c2c(C)cccc2c1C(O)CN1CCC(C)CC1 (stereo unspecified)	none (no result: D1 ag, D1 potentiator, D1 antag, TRHR ag, TRHR PAM)
COC(=O)C1=C(c2ccc(F)cc2OCc2ccccc2)C[C@@H]2CC[C@H]1N2C(=O)NCc1ccc(F)cc1	none
COc1ccccc1CCNC1CCCCCC1	none
O=c1c2ccccc2[se]n1-c1ccccc1	LDHA inh -108
C/C(=N\N1CCCCCC1)c1c(O)n(-c2ccc(Cl)cc2)c(=O)[nH]c1=O	none
COc1cc(/C=C2\C(=O)NC(=O)N(c3ccccc3)C2=O)c([N+](=O)[O-])cc1OC	D1 antag -56
COc1cc(O)c(C(=O)O)c(-c2cc(O)c(O)cc2C)c1	D1 antag -31
CCOc1ccc2nc(NC(=O)c3cccn(Cc4ccccc4)c3=O)sc2c1	D1 ag 33 (no result: D1 antag)
NC1CCc2cc(O)c(O)cc2C1 (stereo unspecified)	D1 ag 77, D1 antag -102
CCC(C)N1CCN(Cc2ccc(OC)c(Br)c2)CC1 (stereo unspecified)	none (no result: D1 ag, D1 potentiator, D1 antag, TRHR ag, TRHR PAM)
Cc1ccccc1-n1c(/C=C/c2ccco2)nc2ccccc2c1=O	none (no result: D1 ag, D1 potentiator, D1 antag, TRHR ag, TRHR PAM)
CC(NC(C)c1ccccc1F)C(=O)c1c[nH]c2ccccc12 (stereo unspecified)	none (no result: D1 ag, D1 potentiator, D1 antag, TRHR ag, TRHR PAM)
CSc1ccccc1C(=O)C1CCCN(Cc2ccncc2)C1 (stereo unspecified)	TRHR PAM 40
Cc1onc(-c2c(Cl)cccc2Cl)c1C(=O)Nc1ccc2c(C(F)(F)F)cc(=O)oc2c1	D1 antag -30
NCCCc1c[nH]c2ccccc12	none (no result: D1 ag, D1 potentiator, D1 antag, TRHR ag, TRHR PAM)
CCN(CCO)c1ccc(N=Cc2c(O)n(C)c(=S)[nH]c2=O)cc1	D1 ag 75
O=C(Nc1ccc(C(F)(F)F)cc1)OC1CN2CCC1CC2 (stereo unspecified)	D1 ag 30
Clc1ccccc1NC1=NCCCS1	TRHR PAM 35
CCOC(=O)C1(CCOc2ccccc2)CCN(Cc2ccccc2OC)CC1	none
Cc1ccc(S(=O)(=O)N2Cc3ccccc3-n3nncc3C2)cc1	none (no result: D1 ag, D1 potentiator, D1 antag, TRHR ag, TRHR PAM)
